Source: PubChem (National Center for Advancing Translational Sciences (NCATS))
Rango release inh: prevents RanGTP from dissociating the Rango-importin beta complex. Biochemical FRET Rango-importin beta, RanGTP-induced dissociation. hit rate 0.071% among 340,000. O95149+P62826. Potency, µM (highest dose often 46.1 µM), without a hit: at the top dose activity change, negative = inhibition; calls by dose curve; note: % of control where 0% means no effect; nearly all actives have a fitted effect of over 45% in size
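Two FRET readings bracket the reaction: one 5 min after compound meets Rango–importin beta, another 45 min after RanGTP-RCC1 (0.6 uM Ran, 0.2 uM RCC1, 2 mM GTP) is added. Only the second defines inhibition.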
TDP1 inh: blocks human tyrosyl-DNA phosphodiesterase 1 | Potency, µM (doses to about 130 µM), for inactives: top-dose activity change, negative = inhibition, usual class: inhibitors | recombinant TDP1, AlphaScreen DNA substrate cleavage | hit rate 0.28% among 350,000 | Q9NUW8; note: % is set by controls: 0 for no effect and ±100 for the full control effect; nearly all actives have a fitted effect of over 40% in size
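Enzyme-compound mixtures sat 15 min at room temperature, followed by a 5 min reaction with 15 nM final substrate and 10 min with AlphaScreen beads. Recombinant human Tdp1 was used at 1 nM final.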
12-LOX inh: inhibitors of human 12S-lipoxygenase ALOX12; P18054; purified 12hLO, xylenol orange hydroperoxide absorbance; Potency, µM (doses to about 108 µM), for inactives: at the top dose activity change, negative = inhibition, hits mostly inhibitors; hit rate 1.1% among 580,000; note: % is set by controls: 0 for no effect and ±100 for the full control effect
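Hydroperoxide product was detected by ferrous iron/xylenol orange as the 573 to 405 nm absorbance ratio. Arachidonic acid at 40 uM (final) was turned over for 30 min at room temperature by 150 nM human 12hLO, pH 7.0 Hepes buffer, after 15 min compound preincubation.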
ClpP mod: qHTS Assay for Activators of ClpP. purified B. subtilis ClpP, FRET peptide cleavage, 20 min. Potency, µM (series often up to 57.5 µM), without a hit: at the top dose activity change, negative = active. hit rate 1.9% among 340,000; active = well fitted falling curve with a large enough effect; inconclusive = small, poorly fitted or top-dose-only effect; inactive = no such curve, though single readings can be large or run the other way; note: the source files actives as falling curves though it sought activators and does not explain the sign; nearly all actives have a fitted effect of over 65% in size
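Purified B. subtilis ClpP, 10 microg/mL final in Tris/HCl pH8 with KCl, BSA, glycerol and Tween-20, cleaved an Abz/nitrotyrosine-quenched decapeptide. Fluorescence (ex 320, em 430) was read at 0 and 20 min at room temperature. Delta was normalized to 5.8 microM ADEP and DMSO/no-enzyme controls.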
Rango complex inh: inhibitors of Rango-importin beta complex formation | Rango CFP/YFP FRET sensor + importin beta, 45 min | Potency, µM (series often up to 92.2 µM), inactives show at the highest dose inhibition of complex formation | hit rate 0.031% among 340,000; calls by dose curve;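 note: 0% = DMSO wells and 100% = buffer wells lacking importin beta; nearly all actives have a fitted effect of over 15% in size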
Target sequence (Q14974 whole entry, looked up): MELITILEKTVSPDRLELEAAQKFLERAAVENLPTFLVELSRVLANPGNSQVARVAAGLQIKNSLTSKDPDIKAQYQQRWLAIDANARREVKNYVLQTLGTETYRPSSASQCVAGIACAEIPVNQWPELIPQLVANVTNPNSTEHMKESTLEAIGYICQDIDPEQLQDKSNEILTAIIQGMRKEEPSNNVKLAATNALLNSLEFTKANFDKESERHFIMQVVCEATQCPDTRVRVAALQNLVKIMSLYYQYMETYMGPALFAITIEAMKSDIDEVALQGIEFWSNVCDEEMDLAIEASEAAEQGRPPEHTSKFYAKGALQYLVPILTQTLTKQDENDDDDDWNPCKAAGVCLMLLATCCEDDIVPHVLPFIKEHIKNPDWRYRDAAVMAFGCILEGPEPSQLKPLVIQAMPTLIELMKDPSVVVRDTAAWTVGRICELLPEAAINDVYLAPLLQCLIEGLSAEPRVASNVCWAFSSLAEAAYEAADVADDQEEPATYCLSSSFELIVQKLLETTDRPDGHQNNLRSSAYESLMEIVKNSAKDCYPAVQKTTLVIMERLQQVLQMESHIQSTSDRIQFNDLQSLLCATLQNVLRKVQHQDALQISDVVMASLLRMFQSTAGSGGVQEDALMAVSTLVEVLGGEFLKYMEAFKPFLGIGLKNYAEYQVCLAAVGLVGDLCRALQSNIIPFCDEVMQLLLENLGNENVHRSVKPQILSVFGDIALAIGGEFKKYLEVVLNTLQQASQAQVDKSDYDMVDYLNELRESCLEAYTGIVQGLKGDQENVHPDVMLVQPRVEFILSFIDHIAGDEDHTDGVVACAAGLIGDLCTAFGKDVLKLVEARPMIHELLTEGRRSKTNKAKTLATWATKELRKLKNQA
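FRET biosensor (snurportin 1 IBB flanked by EYFP and cerulean), 50 nM, with compound 5 min, then 0.125 microM importin beta in PBS, 1 mM DTT, 0.02% Tween-20, 0.1% BSA. CFP/YFP ratio read after 45 min at room temperature; pre-read flags interference.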
PTAP TSG101 blk: blocks PTAP/TSG101 interaction to inhibit HIV-1 budding; Q99816; Fluorescence polarization, FITC-PTAP peptide / Tsg101 binding; Potency, µM (highest dose often 115 µM), for inactives: at the top dose activity change, negative = inhibition, actives largely listed as inhibitors; 340,000 tested, under 10 active; active = well fitted inhibition curve with a large enough effect in the main read-out, with a control signal flat, not every such curve was filed as active; inconclusive = small, poorly fitted or top-dose-only effect, or effect the other way, or a change in a side signal; inactive = no such curve, though single readings can be large or run the other way; note: % of control where 0% means no effect
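FP read-out: FITC-PTAP peptide, 50 nM final, binding Tsg101 binding domain, 10 uM final; 20 min, r.t.; 10 mM HEPES pH 7.5, 0.15 M NaCl, 0.01% Tween 20, 3 mM EDTA, 0.1 mM TCEP.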
Starred values were filed as active, the others as inactive; ? = inconclusive; . = not tested or not shown; ! = not confirmed by another sample; [ ] = another dose, or the depositor's remark. A selection: hits, their analogues and other compounds. The true share with any hit is near 2.4%. Unless noted, calls come from the whole dose curve; as a rule, active = well fitted curve in the direction sought with a large enough effect; inconclusive = small, poorly fitted or top-dose-only effect, or another doubt; inactive = no such curve, though single readings can be large; an effect the other way counts as inactive or inconclusive. Potency is the fitted concentration of half-maximal effect.

SMILES	Rango release inh	TDP1 inh	12-LOX inh	ClpP mod	Rango complex inh	PTAP TSG101 blk
CCOc1cc(CNC(=O)Cn2c(-c3cccs3)cc3cc(F)ccc32)ccc1OC	.	2%	-1%	25µM*	.	.
C=C1CC(C(=O)N/N=C/c2ccc(O)cc2)C1	-3%	6%	11%	11µM*	-2%	-4%
CCOc1cccc(C(=O)Nc2nonc2CC)c1	.	.	6%	.	.	.
N#Cc1c(NCCCO)nc(-c2ccco2)c2c1CCCC2	?	-2%	?	28µM*	?	-8%
Cc1nn2c(c1-c1cccnc1N1CCOCC1)N(CC1CC1)CCC2	.	.	10µM*	.	.	.
COc1cccc(NC(=O)Cn2cccc2-c2nc(-c3ccc(OC)c(F)c3)no2)c1	.	.	-4%	.	.	.
NC(=O)CN1CCC2(CC1)CCN(C(=O)Cc1cnc[nH]1)CC2CO (stereo unspecified)	.	.	36%	.	.	.
COc1ccccc1NC(=S)NC(=O)/C=C/c1cccs1	-1%	6%	35µM*	.	-1%	0%
Cn1c(=O)c2c(nc(NCc3cccnc3)n2Cc2ccc(Cl)cc2)n(C)c1=O	19%	7%	0%	3.2µM*	-1%	-4%
O=C(CC1COCCN1S(=O)(=O)c1ccccc1)NCc1ccccn1 (stereo unspecified)	.	.	75%	.	.	.
CCCCCCC1C(C#N)=C(N)OC2=C1C(=O)CC(C)(C)C2 (stereo unspecified)	12%	3%	-6%	1%	2%	-1%
COc1ccc(C(=O)N2CCOCC3(CN(Cc4cc(C)cc(F)c4)C3)C2)cc1OC	.	.	23%[176 µM]	.	.	.
Cc1ccc(-c2nc3cccc(C)n3c2Nc2ccc3c(c2)OCO3)o1	.	12%	?	4%	.	.
CNC(=O)c1cccc(-c2cnc3[nH]cc(CC(=O)Nc4ccccc4Cl)c3c2)c1	.	.	-21%[176 µM]	.	.	.
CCOC(=O)c1ccc(NC(=S)NC(=O)C2CCCC2)cc1	-9%	-2%	40µM*	2%	-1%	1%
CCc1noc(-c2ccn3c(CNC(=O)c4ccc(C(C)(C)C)cc4)nnc3c2)n1	.	.	0%	.	.	.
CCCOc1ccc(C(=O)NNC(=S)NC(C)=O)cc1	4%	11%	-3%	-3%	-1%	-8%
CCN(C(=O)COC(=O)c1ccc(OCc2c(C)noc2C)cc1)c1ccccc1	15%	2%	-1%	25µM*	3%	-5%
Cc1c(Cl)cccc1-n1nnc(C(=O)N(C)c2ccccc2)c1C	.	.	9%	.	.	.
CC(=O)N1CCC(C(=O)N2CCC3(CC2)NC(=O)N(c2ccccc2)N3)CC1	.	.	1.6µM*	.	.	.
CCc1ccc(-c2nc(SCC(=O)NCCOC)c(-c3ccc(C)cc3)[nH]2)cc1	.	0%[12.3 µM]	-10%	28µM*	.	.
O=C(NNC(=O)C12CC3CC(CC(C3)C1)C2)c1cccc(O)c1	-3%	8%	-1%	.	?	-2%
CN1CCOc2c(C(=O)NCCC(N)=O)cc(-c3ccccc3O)cc21	.	.	27%[176 µM]	.	.	.
Cc1c(C)c2cc(Cl)c(O)c(CN(C)C)c2oc1=O	?	7%	-17%	24%	?	-2%
O=C(CC(NS(=O)(=O)c1ccc(Cl)cc1)c1ccco1)NCc1ccco1 (stereo unspecified)	12%	-4%	112%	25µM*	-4%	1%
COc1ccccc1N1CCN(/N=C/c2cc(OC)c(O)c(OC)c2)CC1	-3%	3%	-24%	-3%	3%	0%
O=C(O)c1cc(N/N=C/c2ccc(OCc3ccccc3)cc2)ccc1Cl	29%	0%	?	-3%	-3%	-4%
Cc1ccc(NC(=O)CS(=O)CC(=O)NC(C)CCc2ccco2)cc1Cl (stereo unspecified)	1%	0%	-29%	28µM*	-3%	-4%
CCOC(=O)c1ccc(CC(=O)c2oc3cc(O)ccc3c2C)o1	?	11%	16µM*	32µM*	?	-4%
COc1ccc(C)cc1NC(=O)C(OC(=O)CNC(=O)c1ccccc1)c1ccccc1 (stereo unspecified)	.	126µM*	.	.	.	.
